A selection: hits, their analogues and other compounds. The true share with any hit is near 10%.
JMJD2A Tudor = qHTS Assay for Inhibitors of JMJD2A-Tudor Domain | Lysine-specific demethylase 4A (Homo sapiens), O75164 | AlphaScreen JMJD2A-Tudor / H3K4me3 peptide binding | Potency, µM (top dose mostly 114 µM), most hits filed as inhibitors | 390,000 compounds, 4.4% hits; also: nearly all actives have a fitted effect of over 50% in size
GLS inh = qHTS for Inhibitors of Glutaminase (GLS); 410,000 compounds, 0.21% hits; Glutaminase kidney isoform, mitochondrial (Homo sapiens), O94925; AID 624170, 2012; GLS enzymatic activity, qHTS titration; Potency, µM (series often up to 45.5 µM), most hits filed as inhibitors
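Enzyme dispensed in phosphate buffer (45 mM, pH 8.2, 0.02% Tween-20), compounds pinned in, then 1 mM L-glutamine solution and the glutamate oxidase–HRP–Amplex Red mix added; fluorescence read immediately and again after 30 min at room temperature.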
HP1b binding inh = HTS for Inhibitors of HP1-beta Chromodomain Interactions with Methylated Histone Tails; Chromobox protein homolog 1 (Homo sapiens), P83916; AlphaScreen HP1-beta / biotin-H3K9me3 peptide binding; Potency, µM (series often up to 114 µM), actives largely listed as inhibitors; 390,000 compounds, 0.56% hits; AID 540317, 2011; also: nearly all actives have a fitted effect of over 70% in size
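AlphaScreen: HP1-beta (50 nM) preformed 30 min with biotin-H3(1-18)K9me3 peptide (50 nM) in PBS pH 7.4, 0.01% Tween-20. Compound added for 30 min at RT, then streptavidin donor/nickel chelate acceptor beads (10 ug/mL) for 30 min.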
L3MBTL1 inh = qHTS Assay for the Inhibitors of L3MBTL1; Lethal(3)malignant brain tumor-like protein 1 (Homo sapiens), Q9Y468; AlphaScreen L3MBTL1–H3K9me1 peptide binding; Potency, µM (titrated, usually from 57.1 µM), hits mostly inhibitors; 230,000 compounds, 0.66% hits; AID 485360, 2010; also: nearly all actives have a fitted effect of over 60% in size
Target sequence (Q9Y468 whole entry, looked up): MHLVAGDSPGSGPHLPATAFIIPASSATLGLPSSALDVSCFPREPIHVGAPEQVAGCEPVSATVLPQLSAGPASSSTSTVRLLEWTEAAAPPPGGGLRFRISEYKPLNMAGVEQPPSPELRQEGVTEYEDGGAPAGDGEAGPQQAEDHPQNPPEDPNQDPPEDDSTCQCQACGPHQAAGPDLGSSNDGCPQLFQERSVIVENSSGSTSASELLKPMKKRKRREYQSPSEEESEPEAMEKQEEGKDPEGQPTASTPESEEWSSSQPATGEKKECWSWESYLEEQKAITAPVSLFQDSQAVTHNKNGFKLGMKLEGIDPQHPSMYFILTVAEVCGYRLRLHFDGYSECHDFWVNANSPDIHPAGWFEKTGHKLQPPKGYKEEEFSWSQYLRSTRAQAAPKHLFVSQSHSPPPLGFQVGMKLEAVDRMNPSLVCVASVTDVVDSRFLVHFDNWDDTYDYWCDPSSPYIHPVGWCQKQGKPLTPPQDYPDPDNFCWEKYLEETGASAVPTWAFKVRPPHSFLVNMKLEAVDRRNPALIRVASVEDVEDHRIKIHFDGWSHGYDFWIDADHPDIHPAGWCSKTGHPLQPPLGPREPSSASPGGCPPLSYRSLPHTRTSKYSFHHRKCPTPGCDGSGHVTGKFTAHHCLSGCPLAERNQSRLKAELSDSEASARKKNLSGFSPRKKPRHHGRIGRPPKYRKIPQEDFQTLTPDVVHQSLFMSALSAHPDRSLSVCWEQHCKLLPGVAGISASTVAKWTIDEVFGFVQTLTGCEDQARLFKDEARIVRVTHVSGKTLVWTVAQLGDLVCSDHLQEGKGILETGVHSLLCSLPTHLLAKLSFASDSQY
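AlphaScreen assay: L3MBTL1 (50 nM final) was preincubated 30 min at room temperature with biotinylated H3(1-15)K9me1 peptide (75 nM final), then 30 min with library compounds; streptavidin donor and nickel chelate acceptor beads (10 ug/mL final) added, 30 min dark.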
G9a block = qHTS Assay for Inhibitors of Histone Lysine Methyltransferase G9a; 350,000 compounds, 8.8% hits; Histone-lysine N-methyltransferase EHMT2 (Homo sapiens), Q96KQ7; Potency, µM (top dose mostly 102 µM), hits mostly inhibitors; G9a H3K9 monomethylation, AlphaScreen, 2 h; also: nearly all actives have a fitted effect of over 75% in size
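Using a bead-based AlphaScreen, monomethylated H3K9 product from 2 h room-temperature reactions (G9a 20 nM, peptide 500 nM, SAM 20 uM) was detected with 0.5 ug/mL rabbit anti-H3K9me1 antibody.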
BAZ2B inh = qHTS Assay for Inhibitors of BAZ2B; Bromodomain adjacent to zinc finger domain protein 2B (Homo sapiens), Q9UIF8; AlphaScreen BAZ2B-H3K14Ac peptide displacement; Potency, µM (highest dose often 114 µM), actives largely listed as inhibitors; 360,000 compounds, 4.4% hits; also: nearly all actives have a fitted effect of over 60% in size
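Multi-concentration screen (max 110 uM) measuring displacement of acetylated histone H3 peptide from BAZ2B by AlphaScreen, using 50 nM protein, 50 nM peptide and 10 ug/mL streptavidin donor plus Ni-chelate acceptor beads.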
A number is an active result; ! = not confirmed by another sample; [ ] = remark or other dose. Calls follow the shape of the dose curve; as a rule, active = well fitted curve in the direction sought with a large enough effect; inconclusive = small, poorly fitted or top-dose-only effect, or another doubt; inactive = no such curve, though single readings can be large; an effect the other way counts as inactive or inconclusive.

For Cc1nnc(N2C(=O)C(O)=C(C(=O)c3ccco3)C2c2ccc(C(C)(C)C)cc2)s1 (stereo unspecified) the results were JMJD2A Tudor inactive, GLS inh inactive, HP1b binding inh inactive, L3MBTL1 inh inactive, G9a block inconclusive and BAZ2B inh inactive.
COc1ccccc1CNC(=O)Cn1c(-c2ccc(F)cc2)cc(C(C)=O)c1C was read as JMJD2A Tudor inactive, GLS inh inactive, HP1b binding inh inactive, G9a block inactive and BAZ2B inh inactive.
CCc1ccc(-n2c(=O)c3ccccc3n3c(=S)[nH]nc23)cc1 was read as JMJD2A Tudor 4.5µM, GLS inh inactive, HP1b binding inh inactive, G9a block 1.4µM and BAZ2B inh inactive.
`COc1ccccc1CNC(=O)C1CCCN(c2nc3ccccc3n3cccc23)C1` (stereo unspecified) gave JMJD2A Tudor inactive, GLS inh inactive, HP1b binding inh inactive, G9a block inactive and BAZ2B inh inactive.
Cc1sc2c(c1C)c(=O)n(-c1ccccc1)c(=O)n2CC(=O)c1ccc(Cl)cc1 was read as JMJD2A Tudor inactive, GLS inh inactive, HP1b binding inh inactive, G9a block inactive and BAZ2B inh inactive.
`Cc1ccc(N(C)C(=O)Cn2cc(S(=O)(=O)N3CCCC3)c(S(=O)(=O)N3CCCC3)c2)cc1` gave JMJD2A Tudor inactive, GLS inh inactive, HP1b binding inh inactive, G9a block inactive and BAZ2B inh inactive.
For c1ccc(-c2ccc(-c3cnc4n3CCCCC4)cc2)cc1 the results were JMJD2A Tudor 56.2µM, GLS inh inactive, HP1b binding inh inactive, G9a block 17.8µM and BAZ2B inh 50.1µM.
For Cc1occc1C(=O)Nc1ccc(S(=O)(=O)N2CCN(C)CC2)cc1 the results were JMJD2A Tudor inactive, GLS inh inactive, HP1b binding inh inactive, L3MBTL1 inh inactive, G9a block 56µM and BAZ2B inh inactive.
`Cc1ccccc1CNC(=O)CCC(=O)N1CC2CCCN2c2ccccc21` (stereo unspecified) gave JMJD2A Tudor inconclusive, GLS inh inactive, HP1b binding inh inactive, G9a block inactive and BAZ2B inh inconclusive.
CCN(c1ccccc1)S(=O)(=O)c1ccc(N2CCN(c3ccc(O)cc3)CC2)nc1 was read as JMJD2A Tudor 22µM, GLS inh inconclusive, HP1b binding inh 50µM and L3MBTL1 inh inconclusive.
Screening CCOc1ccc(-c2nnc(SCC(=O)Nc3cc(F)ccc3F)o2)cc1 returned JMJD2A Tudor inactive, GLS inh inactive, HP1b binding inh inactive, G9a block inactive and BAZ2B inh inactive.
Screening NC(=S)c1ccc[n+]([C@@H]2O[C@@H](COP(=O)([O-])OP(=O)(O)OC[C@H]3O[C@@H](n4cnc5c(N)ncnc54)[C@H](OP(=O)(O)O)[C@H]3O)C(O)C2O)c1 (stereo partly specified) returned G9a block 18µM.
`CC1CCCN(S(=O)(=O)c2ccc3[nH]c4c(c3c2)CCCC4)C1` (stereo unspecified) gave JMJD2A Tudor inconclusive, GLS inh inactive, HP1b binding inh inconclusive and BAZ2B inh 25µM.
COc1ccc(NC(=S)NCCCCCC(=O)C[N+](=O)[O-])cc1 was read as JMJD2A Tudor inactive, GLS inh inactive, HP1b binding inh inconclusive, G9a block 22.4µM and BAZ2B inh inconclusive.
Screening COc1cccc(N=Nc2ccc3ccccc3c2O)c1 returned JMJD2A Tudor 2.82µM, GLS inh inactive, HP1b binding inh inconclusive, L3MBTL1 inh inactive and BAZ2B inh 1.58µM.
C/C(=N\NS(=O)(=O)c1cccc([N+](=O)[O-])c1)c1cccnc1 was read as JMJD2A Tudor inactive, GLS inh inactive, HP1b binding inh inactive, L3MBTL1 inh inactive, G9a block 31.6µM and BAZ2B inh inactive.
For O=c1[nH]nc(SCc2nc3ccccc3s2)n1C1CC1 the results were JMJD2A Tudor inactive, GLS inh inactive, HP1b binding inh inactive, L3MBTL1 inh inactive, G9a block 7.9µM and BAZ2B inh inactive.
CC1CN(C(=O)COc2ccc3ccccc3c2)CC(C)O1 (stereo unspecified) was read as JMJD2A Tudor inactive, GLS inh inactive, HP1b binding inh inactive and L3MBTL1 inh inactive.
Screening COC(C(=O)C(O)C(C)O)C1Cc2cc3cc(OC4CC(OC5CC(O)C(O)C(C)O5)C(O)C(C)O4)c(C)c(O)c3c(O)c2C(=O)C1OC1CC(OC2CC(OC3CC(C)(O)C(O)C(C)O3)C(O)C(C)O2)C(O)C(C)O1 (stereo unspecified) returned G9a block inactive[12.7 µM].
For COc1nccnc1NS(=O)(=O)c1ccc(NC(=O)c2cccc(C)c2)cc1 the results were JMJD2A Tudor inactive, GLS inh inactive, HP1b binding inh inactive, L3MBTL1 inh inactive and BAZ2B inh 79µM.
For COc1ccccc1N1CCN(C(=O)CN(c2ccc(C)c(C)c2)S(C)(=O)=O)CC1 the results were JMJD2A Tudor inactive, GLS inh inactive, HP1b binding inh inactive, G9a block inactive[12.7 µM] and BAZ2B inh inactive.
O=C(CCN1C(=O)/C(=C/c2ccc(Cl)cc2)SC1=S)NCCCn1ccnc1 was read as JMJD2A Tudor inactive, GLS inh inactive, HP1b binding inh inactive, G9a block inconclusive and BAZ2B inh 40µM.
Screening Cc1ccc(SC2CC(=O)N(c3ccc4c(c3)OCCO4)C2=O)cc1 (stereo unspecified) returned JMJD2A Tudor inactive, GLS inh inactive, HP1b binding inh inactive, L3MBTL1 inh inactive[11.4 µM], G9a block inconclusive and BAZ2B inh inactive.
CCCN(CC1CC1)C(=S)NC(=O)c1ccc(S(=O)(=O)N2CCOCC2)cc1 was read as JMJD2A Tudor inactive, GLS inh inactive, HP1b binding inh inactive, L3MBTL1 inh inactive and G9a block 28.2µM.
For O=C(Nc1ccccc1)c1ccc(-n2nncc2-c2ccccc2)cc1 the results were JMJD2A Tudor inactive and HP1b binding inh inactive.
`Cc1ccc(CNC(=O)CNC(=S)N(Cc2ccccc2)Cc2cccnc2)cc1` gave JMJD2A Tudor inactive, GLS inh inactive, HP1b binding inh inactive, G9a block inactive and BAZ2B inh inactive.
For CN(Cc1ncc[nH]1)Cc1cn(-c2ccccc2)nc1-c1ccc2c(c1)OCO2 the results were JMJD2A Tudor inactive, GLS inh inactive, HP1b binding inh inactive, L3MBTL1 inh inactive, G9a block inconclusive and BAZ2B inh inconclusive.
For CCOc1ccc(Nc2nc(Cc3nnc(SCC(=O)O)o3)cs2)cc1 the results were JMJD2A Tudor 89µM, GLS inh inconclusive, HP1b binding inh inactive, L3MBTL1 inh inconclusive, G9a block 50µM and BAZ2B inh inconclusive.
